High-throughput results from PubChem.
RPL19A TOR yeast – RPL19A-GFP expression modulators in yeast, primary screen, cell-based, S. cerevisiae, multiplex flow cytometry, MLPCN; S. cerevisiae RPL19A-GFP strain, 3 h; stronger effect = lower value; percent response vs DMSO, % at 10 µM; 330,000 compounds, 0.3% hits; AID 2025, 2009;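 active means percent response vs DMSO below 50%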;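 further: median channel GFP fluorescence of the barcoded RPL19A-GFP strain; ratio of sample median GFP to plate DMSO average so 100% = DMSO; lower means less RPL19A-GFP as with rapamycin TOR inhibition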
LAP4-GFP MLPCN – modulators of LAP4-GFP expression in yeast, primary screen, S. cerevisiae, multiplex flow cytometry, MLPCN library | 3 h; median GFP as percent of DMSO wells | GFP response vs DMSO, % at 10 µM | 320,000 compounds, 0.34% hits;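 active means GFP response vs DMSO above a set limit, about the screen mean plus 3 SD, cut at about 150% in these data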
CIT2-GFP yeast – modulators of CIT2-GFP expression in yeast, primary screen, S. cerevisiae, GFP fusion, multiplex flow cytometry, MLPCN library. S. cerevisiae CIT2-GFP strain, 3 h; 100 means same as DMSO wells. GFP response vs DMSO, % at 10 µM. 320,000 compounds, 0.065% hits. AID 2029, 2009;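 active means GFP response relative to DMSO above a set limit, near the screen mean plus 3 SD, cut at about 150% in these data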;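 further: ratio of well median GFP fluorescence to mean of DMSO wells on the plate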
AGP1-GFP MLPCN – modulators of AGP1-GFP expression in yeast TOR pathway, primary screen, cell-based, multiplex flow cytometry, S. cerevisiae, MLPCN library; 320,000 compounds, 0.02% hits; GFP response vs DMSO, % at 10 µM; 3 h; GFP as percent of DMSO wells;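 active means GFP response relative to DMSO above a set limit, near screen average plus 3 SD, cut at about 150% in these data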;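 further: median GFP channel fluorescence of the gated AGP1 strain per well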
MEP2-GFP yeast – modulators of MEP2-GFP levels in yeast, primary screen, S. cerevisiae, multiplex flow cytometry, MLPCN library. S. cerevisiae MEP2-GFP strain, 3 h; 100% = DMSO control level. GFP response vs DMSO, % at 10 µM. 330,000 compounds, 0.51% hits;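 active means GFP response versus DMSO above a set limit, roughly screen mean plus 3 SD, cut at about 180% in these data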;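 further: median GFP fluorescence of the barcode-gated MEP2-GFP cells per well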
LAP4 cherry2 – LAP4-GFP expression modulators in yeast, confirmation, cell-based, second cherry pick, flow cytometry. shares compounds with LAP4-GFP MLPCN. S. cerevisiae LAP4-GFP strain, 3 h. GFP response vs DMSO, % at 10 µM. 590 compounds, 20% hits;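 active means GFP signal as percent of the solvent control above about 150%, meaning raised reporter expression, limit read from the data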;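 further: ratio of well median GFP fluorescence to plate DMSO mean so 100% = DMSO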
MEP2-GFP pick2 – modulators of MEP2-GFP levels in yeast, confirmation, S. cerevisiae, flow cytometry GFP, second cherry picks; GFP response vs DMSO, % at 10 µM; 590 compounds, 10% hits; shares compounds with LAP4-GFP MLPCN; AID 2622, 2010; S. cerevisiae MEP2-GFP strain, 3 h;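 active means GFP signal above 150% of the solvent control wells, that is a rise of more than half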;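 further: median channel GFP fluorescence of all gated yeast cells per well; ratio of median GFP to plate DMSO average so 100% = DMSO level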
RPL19A GFP CP2 – RPL19A-GFP modulators in TOR pathway yeast, confirmation, cell-based, S. cerevisiae, flow cytometry, second cherry pick; shares compounds with LAP4-GFP MLPCN; S. cerevisiae RPL19A-GFP strain, 3 h; stronger effect = lower value; 100% means same as DMSO wells; GFP response vs DMSO, % at 10 µM; 590 compounds, 3% hits; AID 2623, 2010;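 active means under 65% GFP response relative to DMSO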;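 further: median GFP channel fluorescence per well over the all cells gate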
CIT2 GFP CP2 – modulators of CIT2-GFP expression in yeast, confirmation, flow cytometry, second cherry pick, single plex | GFP response vs DMSO, % at 10 µM | 590 compounds, 8% hits | S. cerevisiae CIT2-GFP strain, 3 h; DMSO control wells read 100% | shares compounds with LAP4-GFP MLPCN;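 active means GFP response vs DMSO above about 150%, limit read from the data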;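 further: median green fluorescence per well over all gated yeast cells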
AGP1 GFP CP2 – AGP1-GFP expression modulators, hit retest, confirmation, cell-based, flow cytometry, S. cerevisiae, cherry pick set 2. S. cerevisiae AGP1-GFP strain, 3 h. 590 tested, under 10 active. shares compounds with LAP4-GFP MLPCN. percent response vs DMSO, % at 10 µM;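 active means over 150 percent of DMSO response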;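 further: median GFP channel fluorescence over all cells without mother daughter split; sample median GFP divided by mean DMSO control so 100% equals DMSO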
Yeast autofluor – compound autofluorescence in yeast s288c, dose response, artefact control for yeast TOR pathway GFP screen, s288c strain. 610 tested, under 10 active. shares compounds with LAP4-GFP MLPCN. S. cerevisiae s288c, 520 nm autofluorescence, flow cytometry, 3 h; stronger effect = higher value; zero means same as solvent-only cells. fluorescence change (kMESF span) at 33 µM;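 active means fluorescence span over the dose series, or activity score, above about 33, limit read from the data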
An asterisk follows results filed as active; / = no result shown. The list is not random: actives were taken first. Their share in the collection is about 0.92%.

SMILES | RPL19A TOR yeast | LAP4-GFP MLPCN | CIT2-GFP yeast | AGP1-GFP MLPCN | MEP2-GFP yeast | Yeast autofluor | others
CC(=O)[C@]1(O)Cc2c(O)c3c(c(O)c2[C@@H](O[C@H]2C[C@H](N)[C@H](O)[C@H](C)O2)C1)C(=O)c1ccccc1C3=O | 107 | 152* | 91 | 89 | 119 | 2.7 | LAP4 cherry2=151*;MEP2-GFP pick2=153*;RPL19A GFP CP2=111;CIT2 GFP CP2=140;AGP1 GFP CP2=108
COc1ccc(N2C(=O)C(Cl)=C(Nc3c(C)n(C)n(-c4ccccc4)c3=O)C2=O)cc1 | 94 | 142 | 95 | 91 | 99 | 0.4
CN(C)c1ccc(C(=O)c2ccc(O)cc2O)cc1 | 81 | 206* | 84 | 58 | 85 | / | LAP4 cherry2=105;MEP2-GFP pick2=100;RPL19A GFP CP2=99;CIT2 GFP CP2=90;AGP1 GFP CP2=89
CCC1(CC)NC(=O)N(CC(=O)OCC(=O)Nc2cc(OC)ccc2OC)C1=O | 104 | 98 | 99 | 103 | 99 | /
Cc1ccc(C2=NN(S(C)(=O)=O)C(c3ccc4c(c3)OCO4)C2)cc1 (configuration not stated) | 108 | 105 | 128 | 99 | 106 | 4.6
Cc1ccc(C2=NOC(=O)/C2=C\c2ccccc2)cc1 | 96 | 142 | 101 | 96 | 93 | /
CCC(C(=O)NCc1ccco1)N(C(=O)CNS(=O)(=O)c1ccccc1)c1ccc(OC)cc1 (configuration not stated) | 105 | 110 | 112 | 111 | 109 | /
O=C(/C=C/c1cccc([N+](=O)[O-])c1)c1ccc([N+](=O)[O-])o1 | 71 | 243* | 75 | 68 | 83 | 1.4 | LAP4 cherry2=182*;MEP2-GFP pick2=138;RPL19A GFP CP2=94;CIT2 GFP CP2=126;AGP1 GFP CP2=87
COc1cc(NC(=O)c2c(OC)cccc2OC)ccc1NC(=O)c1cc2ccccc2o1 | 107 | 90 | 105 | 97 | 107 | /
O=Cc1cn(-c2ccccc2)nc1-c1ccccc1 | 100 | 105 | 91 | 94 | 99 | /
CC(=O)Nc1ncc(Cc2ccc(Cl)cc2Cl)s1 | 95 | 112 | 90 | 103 | 101 | /
O=C(Oc1ccnc2cc(Cl)ccc12)N1CCOCC1 | 101 | 99 | 104 | 95 | 108 | 0 | LAP4 cherry2=100;MEP2-GFP pick2=98;RPL19A GFP CP2=99;CIT2 GFP CP2=97;AGP1 GFP CP2=99
Cc1ccc2nc(/C(C#N)=C/c3ccc(O)c(O)c3)[nH]c2c1 | 115 | 148 | 150* | 109 | 189* | 0.41
COc1ccccc1NC1=C(Cl)C(=O)N(c2ccccc2)C1=O | 104 | 101 | 106 | 105 | 114 | -0.21
Cn1c(SCC(=O)Nc2ccccc2)nc2ccccc2c1=O | 97 | 101 | 93 | 97 | 101 | /
Cc1ccc(S(=O)(=O)Nc2cccnc2Oc2ccc(Cl)cc2)cc1 | 106 | 111 | 88 | 114 | 103 | /
CCOC(=O)c1c(CSCc2ccccc2)oc2ccc(O)c(CN(C)C)c12 | 55 | 95 | 90 | 88 | 156 | / | LAP4 cherry2=98;MEP2-GFP pick2=100;RPL19A GFP CP2=100;CIT2 GFP CP2=113;AGP1 GFP CP2=98
CN(C)/C=C/C(=O)c1ccc(-c2ccc(Cl)cc2Cl)o1 | 58 | 83 | 85 | 21 | 160 | 0.8 | LAP4 cherry2=159*;MEP2-GFP pick2=148;RPL19A GFP CP2=113;CIT2 GFP CP2=154*;AGP1 GFP CP2=87
O=C1CC(c2ccccc2)=NN1c1nc(-c2ccccc2)cs1 | 63 | 79 | 62 | 40 | 100 | 2.2 | LAP4 cherry2=149;MEP2-GFP pick2=213*;RPL19A GFP CP2=81;CIT2 GFP CP2=145;AGP1 GFP CP2=77
O=C(C[n+]1cc(Br)cc2ccccc21)c1ccc(Br)cc1 | 108 | 98 | 102 | 109 | 107 | /
Cc1cccc(NC(=O)c2nc[nH]c2C(=O)N[C@@H](C)C(=O)OC(C)(C)C)c1 | 97 | 160* | 77 | 78 | 90 | / | LAP4 cherry2=110;MEP2-GFP pick2=98;RPL19A GFP CP2=94;CIT2 GFP CP2=92;AGP1 GFP CP2=95
CC(=O)CSc1ncnc2c1cnn2-c1ccccc1 | 120 | 149 | 203* | 103 | 183* | 0.1
C=CC[C@@H](CC(=O)N[C@H](CO)Cc1ccccc1)C(=O)N[C@H](COC(=O)[C@@H](CC=C)Cc1ccc(F)cc1)Cc1ccccc1 | 93 | 94 | 84 | 93 | 94 | /
Cc1sc(/C=C2\C(=O)ON=C2c2ccccc2)cc1Br | 103 | 91 | 98 | 91 | 103 | 0 | LAP4 cherry2=99;MEP2-GFP pick2=102;RPL19A GFP CP2=98;CIT2 GFP CP2=106;AGP1 GFP CP2=99
COc1ccc(C(=O)NC(=S)NNC(=O)c2cccc(C)c2)cc1 | 107 | 111 | 97 | 96 | 98 | /
SMILES | RPL19A TOR yeast | LAP4-GFP MLPCN | CIT2-GFP yeast | AGP1-GFP MLPCN | MEP2-GFP yeast | Yeast autofluor | others
CCC(=O)Nc1ccc(NC(=O)c2cc3ccccc3o2)c(OC)c1 | 102 | 101 | 104 | 110 | 99 | 0.1
C#CCOCCOCCOCCNc1nc(N2CCN(C(=O)CCCCCCCCCCNC(=O)Cn3cc(CCCCCN)nn3)CC2)nc(N2CCN(C(=O)CCCCCCCCCCNC(=O)[C@H]([C@@H](C)CC)n3cc(CCCCN=C(N)N)nn3)CC2)n1 | 86 | 151* | 78 | 77 | 81 | / | LAP4 cherry2=114;MEP2-GFP pick2=133;RPL19A GFP CP2=96;CIT2 GFP CP2=117;AGP1 GFP CP2=106
O=C(O)c1ccc(-c2ccc(Cl)cc2Cl)o1 | 81 | 98 | 76 | 69 | 93 | /
N/C(=N\OC(=O)c1ccccc1Cl)c1ccc(Cl)cc1 | 88 | 143 | 169* | 79 | 104 | 0.9
CCCn1c(=O)c2sccc2n2c(CCCC(=O)NCC3CCCO3)nnc12 (configuration not stated) | 92 | 93 | 99 | 96 | 98 | /
COc1cc(N=c2ssnc2Cl)cc(OC)c1 | 91 | 151* | 74 | 84 | 90 | 1 | LAP4 cherry2=114;MEP2-GFP pick2=110;RPL19A GFP CP2=93;CIT2 GFP CP2=121;AGP1 GFP CP2=96
Cc1cc(C)cc(-c2nnc(SCc3ccc(C(=O)O)cc3)o2)c1 | 96 | 107 | 72 | 83 | 94 | /
